Reference: PubChem BioAssay AID1159580 (chemical genetic matrix, 2015)
Hit rate of the full screen: of about 5,500 compounds, about 2,000 (36%) were called active. Roughly 18% stayed inconclusive and do not appear here. No stated cut-off is given here; in the data, active means normalized growth mostly below about 0.91 (no sharp cut-off); inconclusive means no clear call, values can overlap the other calls; inactive means mostly above about 0.92. The list shows a part of the results.

Test: chemical genetic growth profiling, strain panel (AID 1159580);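 further: tested at 20 µM; growth read once vehicle control cultures reached saturation at 30 °C; 1 = growth at the plate median or of vehicle wells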
Conditions: growth OD

Measured: normalized growth

CCCCCC1C(=O)CCC1CC(=O)OC (stereo unspecified)
inactive: S. cerevisiae deletion strains, locus YJR043C, strain POL32, stronger effect = lower value 0.991 | S. cerevisiae deletion strains, locus YJR066W, strain TOR1, stronger effect = lower value 0.982 | S. cerevisiae deletion strains, locus YJR075W, strain HOC1, stronger effect = lower value 1.01 | S. cerevisiae deletion strains, locus YKL009W, strain mrt4, stronger effect = lower value 0.914 | S. cerevisiae deletion strains, locus YKL068W, stronger effect = lower value 0.952 | S. cerevisiae deletion strains, locus YKL085W, strain MDH1 (second series), stronger effect = lower value 0.96 | S. cerevisiae deletion strains, locus YKL085W, strain MDH1, stronger effect = lower value 0.96 | S. cerevisiae deletion strains, locus YKL160W, strain elf1, stronger effect = lower value 0.988 | S. cerevisiae deletion strains, locus YKR001C, strain vps1, stronger effect = lower value 0.951 | S. cerevisiae deletion strains, locus YKR026C, strain gcn3, stronger effect = lower value 0.976 | S. cerevisiae deletion strains, locus YKR091W, strain srl3, stronger effect = lower value 0.982 | S. cerevisiae deletion strains, locus YLL001W, strain dnm1, stronger effect = lower value 0.983 | S. cerevisiae deletion strains, locus YLL026W, stronger effect = lower value 0.981 | S. cerevisiae deletion strains, locus YLL041C, strain sdh2, stronger effect = lower value 0.982 | S. cerevisiae deletion strains, locus YLR027C, strain aat2, stronger effect = lower value 0.983 | S. cerevisiae deletion strains, locus YLR039C, strain RIC1, stronger effect = lower value 1.03 | S. cerevisiae deletion strains, locus YLR058C, strain SHM2, stronger effect = lower value 1 | S. cerevisiae deletion strains, locus YLR102C, strain apc9, stronger effect = lower value 0.956 | S. cerevisiae deletion strains, locus YLR113W, strain HOG1, stronger effect = lower value 0.942 | S. cerevisiae deletion strains, locus YLR221C, strain rsa3, stronger effect = lower value 0.985 | S. cerevisiae deletion strains, locus YLR258W, strain gsy2, stronger effect = lower value 0.981 | S. cerevisiae deletion strains, locus YLR262C, strain YPT6 (second series), stronger effect = lower value 1.02 | S. cerevisiae deletion strains, locus YLR262C, strain YPT6, stronger effect = lower value 1.05 | S. cerevisiae deletion strains, locus YLR268W, strain sec22, stronger effect = lower value 0.956 | S. cerevisiae deletion strains, locus YLR320W, strain mms22, stronger effect = lower value 0.97 | S. cerevisiae deletion strains, locus YLR330W, strain CHS5, stronger effect = lower value 0.97 | S. cerevisiae deletion strains, locus YLR342W, strain FKS1 (second series), stronger effect = lower value 1.08 | S. cerevisiae deletion strains, locus YLR342W, strain FKS1, stronger effect = lower value 0.984 | S. cerevisiae deletion strains, locus YLR357W, strain rsc2, stronger effect = lower value 0.947 | S. cerevisiae deletion strains, locus YLR370C, strain arc18, stronger effect = lower value 0.978 | S. cerevisiae deletion strains, locus YLR371W, strain rom2, stronger effect = lower value 0.958 | S. cerevisiae deletion strains, locus YLR384C, strain iki3, stronger effect = lower value 0.961 | S. cerevisiae deletion strains, locus YLR418C, strain cdc73, stronger effect = lower value 1.02 | S. cerevisiae deletion strains, locus YML016C, strain PPZ1, stronger effect = lower value 0.975 | S. cerevisiae deletion strains, locus YML032C, strain rad52, stronger effect = lower value 0.983 | S. cerevisiae deletion strains, locus YML120C, strain ndi1, stronger effect = lower value 0.994 | S. cerevisiae deletion strains, locus YML124C, strain tub3, stronger effect = lower value 0.941 | S. cerevisiae deletion strains, locus YMR058W, strain fet3, stronger effect = lower value 0.992 | S. cerevisiae deletion strains, locus YMR078C, strain ctf18, stronger effect = lower value 0.945 | S. cerevisiae deletion strains, locus YMR125W, strain sto1, stronger effect = lower value 0.971 | S. cerevisiae deletion strains, locus YMR129W, stronger effect = lower value 0.973 | S. cerevisiae deletion strains, locus YMR205C, strain PFK2, stronger effect = lower value 0.969 | S. cerevisiae deletion strains, locus YMR223W, strain ubp8, stronger effect = lower value 0.981 | S. cerevisiae deletion strains, locus YMR231W, strain pep5, stronger effect = lower value 0.97 | S. cerevisiae deletion strains, locus YMR263W, strain SAP30, stronger effect = lower value 1.02 | S. cerevisiae deletion strains, locus YMR307W, strain GAS1, stronger effect = lower value 1.24 | S. cerevisiae deletion strains, locus YNL067W, strain RPL9B, stronger effect = lower value 1.03 | S. cerevisiae deletion strains, locus YNL071W, strain lat1, stronger effect = lower value 0.988 | S. cerevisiae deletion strains, locus YNL153C, strain GIM3, stronger effect = lower value 1.02 | S. cerevisiae deletion strains, locus YNL183C, strain NPR1, stronger effect = lower value 0.928 | S. cerevisiae deletion strains, locus YNL209W, strain ssb2, stronger effect = lower value 0.983 | S. cerevisiae deletion strains, locus YNL233W, strain BNI4, stronger effect = lower value 1.04 | S. cerevisiae deletion strains, locus YNL248C, strain rpa49, stronger effect = lower value 0.967 | S. cerevisiae deletion strains, locus YNL250W, strain rad50, stronger effect = lower value 0.945 | S. cerevisiae deletion strains, locus YNL271C, strain bni1, stronger effect = lower value 0.937 | S. cerevisiae deletion strains, locus YNL298W, strain CLA4, stronger effect = lower value 0.966 | S. cerevisiae deletion strains, locus YNL307C, strain MCK1, stronger effect = lower value 0.97 | S. cerevisiae deletion strains, locus YNL322C, strain KRE1 (second series), stronger effect = lower value 0.981 | S. cerevisiae deletion strains, locus YNL322C, strain KRE1, stronger effect = lower value 0.988 | S. cerevisiae deletion strains, locus YNR049C, strain mso1, stronger effect = lower value 0.987 | S. cerevisiae deletion strains, locus YNR052C, strain pop2, stronger effect = lower value 0.978 | S. cerevisiae deletion strains, locus YOL012C, strain htz1 1.15 | S. cerevisiae deletion strains, locus YOL147C, strain pex11, stronger effect = lower value 0.965 | S. cerevisiae deletion strains, locus YOR001W, strain rrp6, stronger effect = lower value 0.977 | S. cerevisiae deletion strains, locus YOR061W, strain CKA2, stronger effect = lower value 0.99 | S. cerevisiae deletion strains, locus YOR069W, strain VPS5, stronger effect = lower value 0.978 | S. cerevisiae deletion strains, locus YOR070C, strain gyp1, stronger effect = lower value 0.972 | S. cerevisiae deletion strains, locus YOR080W, strain dia2, stronger effect = lower value 0.974 | S. cerevisiae deletion strains, locus YOR083W, strain WHI5, stronger effect = lower value 0.986 | S. cerevisiae deletion strains, locus YOR106W, strain vam3, stronger effect = lower value 1.03 | S. cerevisiae deletion strains, locus YOR136W, strain idh2, stronger effect = lower value 0.973 | S. cerevisiae deletion strains, locus YOR144C, strain elg1, stronger effect = lower value 0.963 | S. cerevisiae deletion strains, locus YOR184W, strain ser1, stronger effect = lower value 0.921 | S. cerevisiae deletion strains, locus YOR231W, strain MKK1, stronger effect = lower value 0.977 | S. cerevisiae deletion strains, locus YOR265W, strain rbl2, stronger effect = lower value 0.981 | S. cerevisiae deletion strains, locus YOR270C, strain vph1, stronger effect = lower value 0.997 | S. cerevisiae deletion strains, locus YOR290C, strain snf2, stronger effect = lower value 1 | S. cerevisiae deletion strains, locus YOR316C, strain cot1, stronger effect = lower value 0.952 | S. cerevisiae deletion strains, locus YPL051W, strain arl3, stronger effect = lower value 0.991 | S. cerevisiae deletion strains, locus YPL055C, strain LGE1, stronger effect = lower value 1 | S. cerevisiae deletion strains, locus YPL078C, strain atp4, stronger effect = lower value 0.975 | S. cerevisiae deletion strains, locus YPL106C, strain sse1, stronger effect = lower value 0.999 | S. cerevisiae deletion strains, locus YPL240C, strain hsp82, stronger effect = lower value 0.969 | S. cerevisiae deletion strains, locus YPL241C, strain CIN2, stronger effect = lower value 0.977 | S. cerevisiae deletion strains, locus YPL256C, strain CLN2, stronger effect = lower value 0.97 | S. cerevisiae deletion strains, locus YPR119W, strain clb2, stronger effect = lower value 0.939 | S. cerevisiae deletion strains, locus YPR141C, strain kar3, stronger effect = lower value 0.944 | S. cerevisiae deletion strains, locus YPR163C, strain tif3, stronger effect = lower value 0.963 | S. cerevisiae deletion strains, locus YPR167C, strain met16, stronger effect = lower value 0.959 | S. cerevisiae deletion strains, strain wtn01, stronger effect = lower value 0.962 | S. cerevisiae strains, strain wild type, stronger effect = lower value 1
